Tau fibril ThT = blocks human tau fibril formation measured by thioflavin T | P10636 | Potency, µM (doses to about 57.4 µM), for the others: at the top dose activity, negative = inhibition, usual class: inhibitors | recombinant tau K18 P301L, heparin-induced fibrillization, ThT fluorescence | 270,000 tested, 2.1% active; active = well fitted curve in the direction sought with a large enough effect; inconclusive = small, poorly fitted or top-dose-only effect, or another doubt; inactive = no such curve, though single readings can be large; an effect the other way counts as inactive or inconclusive; note: nearly all actives have a fitted effect of over 55% in size
Target sequence (P10636 561-689 P618L limits assumed): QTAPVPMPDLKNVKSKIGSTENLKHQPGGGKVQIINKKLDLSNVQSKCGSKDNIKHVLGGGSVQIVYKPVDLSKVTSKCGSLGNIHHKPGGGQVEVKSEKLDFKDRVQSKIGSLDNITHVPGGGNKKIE
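Tau K18 P301L fragment (15 uM unlabeled plus 0.24 uM Alexa 594-labeled) in 100 mM sodium acetate pH 7 with compound, fibrillization induced by 20 uM heparin for 6 hr at 37 C. Thioflavin T (30 uM) added, fluorescence read after 1 hr (ex 450, em 510 nm).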
ALDH1A1 inh = ALDH1A1 (human) enzyme inhibition; P00352; Purified ALDH1A1, NADH fluorescence, propionaldehyde substrate; Potency, µM (series often up to 75.3 µM), for inactives: at the top dose activity, negative = inhibition, most hits filed as inhibitors; 220,000 tested, 7.3% active;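 note: plate controls were no enzyme wells and a reference inhibitor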
Tau FP inhib = blocks human tau fibril formation measured by polarization | 280,000 tested, 0.39% active | P10636 | AID 1468 | Potency, µM (titrated, usually from 57.7 µM), for inactives: at the highest dose activity, negative = inhibition, hits mostly inhibitors | K18 P301L tau heparin fibrillization, Alexa594 FP, 6 h; active = well fitted curve in the direction sought with a large enough effect; inconclusive = small, poorly fitted or top-dose-only effect, or another doubt; inactive = no such curve, though single readings can be large; an effect the other way counts as inactive or inconclusive; note: nearly all actives have a fitted effect of over 55% in size
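Recombinant K18 P301L […], labeled with Alexa 594 at 0.24 uM over 15 uM unlabeled; heparin inducer 20 uM final; 37 C, 6 hr; FP endpoint.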
Tau fluor cs = counter-screen for tau fibril formation inhibitors; Potency, µM (series often up to 57.7 µM), for inactives: top-dose activity change, negative = decrease; 280,000 tested, 0.93% active; tau K18 P301L (four-repeat tau fragment) Alexa594 fluorescence, heparin fibrillization; active = well fitted curve in the direction sought with a large enough effect; inconclusive = small, poorly fitted or top-dose-only effect, or another doubt; inactive = no such curve, though single readings can be large; an effect the other way counts as inactive or inconclusive; note: nearly all actives have a fitted effect of over 55% in size
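Human K18 P301L tau (15 uM unlabeled plus 0.24 uM Alexa 594-labeled, final) in 100 mM sodium acetate pH 7 was mixed with compound and 20 uM heparin and incubated 6 hr at 37 C.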
HPGD block = HPGD (human) dehydrogenase inhibition; P15428; purified HPGD, NADH fluorescence kinetic, PGE2 substrate; Potency, µM, for inactives: top-dose activity change, negative = inhibition, actives largely listed as inhibitors; 150,000 tested, 4.3% active
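20 nM HPGD preincubated 15 min at room temperature with compound in 50 mM Tris-HCl pH 8, 0.01% Tween 20. Started with 1 mM NAD+ and 30 uM prostaglandin E2; NADH fluorescence (360/450 nm) read 5 times over 30-s intervals, last minus first.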
KDM4E inh = JMJD2E (human) inhibition; AID 2147; B2RXH2; Potency, µM (titrated, usually from 57.1 µM), inactives show at the top dose activity change, negative = inhibition, hits mostly inhibitors; JMJD2E catalytic domain, FDH-coupled NADH fluorescence (FDH is formaldehyde dehydrogenase); 230,000 tested, 1.6% active;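 note: 0% = wells with enzyme and -100% = buffer wells without enzyme; nearly all actives have a fitted effect of over 50% in size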
Target sequence (B2RXH2 1-337 limits assumed): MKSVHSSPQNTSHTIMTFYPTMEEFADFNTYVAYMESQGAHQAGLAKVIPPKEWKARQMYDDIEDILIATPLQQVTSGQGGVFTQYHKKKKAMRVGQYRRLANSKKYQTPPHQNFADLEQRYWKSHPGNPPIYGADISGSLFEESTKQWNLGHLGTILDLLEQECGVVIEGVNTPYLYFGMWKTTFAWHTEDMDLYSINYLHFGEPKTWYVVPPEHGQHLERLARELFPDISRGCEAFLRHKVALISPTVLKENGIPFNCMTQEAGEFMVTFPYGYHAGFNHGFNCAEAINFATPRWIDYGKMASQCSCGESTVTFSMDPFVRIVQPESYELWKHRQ
The depositor's hits bear a star; ? = inconclusive; / = no result given; [ ] = another dose, or the depositor's remark. Compounds with a hit are over-represented: about 9.9% of the library has one in this group of screens. Unless noted, calls come from the whole dose curve; as a rule, active = well fitted inhibition curve with a large enough effect (not every such curve was filed as active); inconclusive = small, poorly fitted or top-dose-only effect, or another doubt; inactive = no such curve, though single readings can be large or run the other way. Unless noted, % is set by controls: 0 for no effect and ±100 for the full control effect; potency is the fitted concentration of half-maximal effect.

SMILES | Tau fibril ThT | ALDH1A1 inh | Tau FP inhib | Tau fluor cs | HPGD block | KDM4E inh
COC(=O)c1ccc(N2CCN(C(C)=O)CC2)c(NC(=O)COc2ccccc2C)c1 | -7.5% | 7.94µM* | 9.1% | -13.8% | / | -5.6%
Cc1oc2c(c1C(=O)Nc1cccc(Br)c1)C1=NCCN1C=N2 | -8.7% | / | -2.1% | -13.1% | / | /
NC(=S)N/N=C/c1ccccc1[N+](=O)[O-] | -7.4% | 22.4µM* | -3.3% | 1.2% | / | -28.5%
Cc1nn(-c2ccccc2)c2ncc(C(=O)c3cc(Cl)ccc3O)cc12 | -2.4% | -3.6% | ? | -21.4% | 15.8µM* | -4.2%
CC(CNC(=O)c1ccc2nc(Cc3ccccc3)oc2c1)c1ccccc1 (stereo not given) | -10.6% | / | 1.7% | -11.0% | / | /
CO[C@@]1(NC(=O)Cc2cccs2)C(=O)N2C(C(=O)O)=C(COC(N)=O)CSC21 (stereo not given in full) | ? | -4.2% | ? | ? | -9.3% | -18.0%
O=C(CSc1nc2ccccc2s1)Nc1cc(C(=O)O)cc(C(=O)O)c1 | -0.4% | 0.0% | -12.8% | -4.9% | / | -8.7%
Nc1ccccc1Sc1nc2ccccc2[nH]1 | 28.2µM* | 12.6µM* | ? | 28.2µM*[quencher] | / | 12.6µM*
Cc1ccc(-n2ncc(Br)c(Br)c2=O)cc1 | 15.8µM* | 3.16µM* | ? | -18.8% | / | 1.1%
COc1ccc(OC)c(NC(=O)CSc2ncnc3c2cnn3-c2ccccc2Cl)c1 | -19.6% | 15.8µM* | 2.3% | -29.5% | -20.9% | -5.7%
CN(C)S(=O)(=O)c1ccc(Cl)c(NC(=O)CSc2nc3ccccc3c(=O)n2CCCN2CCOCC2)c1 | 6.6% | ? | 3.2% | 5.6% | -3.0% | -0.3%
CCOC(=O)Cc1csc(-n2sc3ccccc3c2=O)n1 | 28.2µM* | 3.55µM* | 28.2µM* | ? | 1.41µM* | 10µM*
Fc1ccc(NC(=S)NCc2cccs2)cc1 | 3.6% | -9.4% | -1.9% | -0.1% | 17.8µM* | -0.5%
CCNC(=O)C(C)Oc1ccc(Cl)cc1Cl (stereo not given) | 1.6% | -13.1% | -1.1% | -10.1% | / | -1.3%
CCOc1cc(C)c(Cl)cc1S(=O)(=O)NCc1ccco1 | 13.1% | 0.3% | -6.8% | 0.9% | -12.5% | -2.4%
COc1ccccc1CNC(=O)c1ccc2c(c1)CCN2S(=O)(=O)c1ccc(Cl)cc1 | 12.9% | / | -5.9% | -11.1% | / | /
CC1=C(C#N)c2nc(N)c(C#N)c(C)c2/C1=C\c1ccc(OCC(=O)O)c(Cl)c1 | 15.8µM* | / | ? | ? | / | ?
COC(=O)c1cc(NC(=O)c2ccc(Cn3cc(Cl)cn3)o2)cc(C(=O)OC)c1 | -5.9% | -4.5% | -15.9% | -20.4% | 1.26µM* | -8.8%
O=C(OCc1ccccc1)c1cn(-c2ccccc2)nc1-c1ccncc1 | -8.6% | 20µM* | -0.8% | -12.7% | ? | -17.9%
CCCOc1cccc(NC(=O)OC2CCN(C)CC2)c1 | -8.9% | -14.7% | 5.7% | -8.4% | -6.0% | 0.3%
CCOC(=O)N1CCC(N2C(=O)c3ccccc3C2Nc2ccc(C)cc2)CC1 (stereo not given) | -18.2% | 31.6µM* | 0.8% | -8.6% | -5.4% | -6.7%
Fc1ccccc1Cn1nnc2c(NCCc3ccccn3)ncnc21 | -11.3% | 7.94µM* | 1.2% | -5.0% | -15.3% | 2.2%
Oc1ccccc1-c1cc(-c2ccccc2Cl)[nH]n1 | -5.4% | -7.8% | ? | 14.1µM*[quencher] | 14.1µM* | 5.7%
Cc1ccc(NC(=O)CN2C(=O)S/C(=C\c3cc(C)n(-c4cccc(C(=O)O)c4)c3C)C2=O)cc1 | ? | 12.6µM* | 13.1% | -4.5% | / | ?
CN(C)Cc1nc(-c2cn(C)c3ccccc23)no1 | 10.5% | ? | -11.2% | 3.3% | / | /
CN(C)c1ccc(C(=O)OCC(=O)NC2CCCCCC2)cc1 | -15.2% | 5.7% | 6.3% | -12.0% | / | ?
Cc1ccccc1NC(=O)CCc1c(C)nc2c(c1C)c(=O)n(C)c(=O)n2C | 0.0% | / | 10.4% | -0.1% | / | /
COc1ccc(-n2nc(C(=O)Nc3ccc(Cl)cn3)c3c4ccccc4n(C)c3c2=O)cc1Cl | 0.2% | / | ? | -10.3% | / | /
CC1CN(C(=O)c2ccc(COc3ccc4ccccc4c3)o2)CC(C)O1 (stereo not given) | ? | ? | ? | -21.8% | / | -8.0%

From PubChem BioAssay
